The full data set covers some 7,900 targets. This sample favours those with a hit. About 0.6% of all pairs of compound and target were hits. Values without a mark were called inactive.
Key:
Assay in all cases: log2 fold change, soluble protein after heating vs DMSO (PISA); higher = thermal stabilisation; K562 cells, 10 uM, 30 min; active = over 0.2 and 3.5 SD of the protein, either way, in both replicates (recomputed)
[1] = compound: COC1=CC=C(C=C1)CN2C=CC3=C2C=C(C=C3)C(=O)NO
Summary of the method: (§1)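 Thermal stability values are relative to control samples and come from duplicates. They are expressed as log2 fold changes. For measurement, K562 cells (2×10^6 cells/mL) received 10 μM compound for 30 min, and aliquots were heated for 3 min over 48°C-58°C, pooled, and extracted at 4°C in PBS with 0.5% NP-40. Soluble protein, the supernatant after 21,000xg for 90 min, was quantified by TMTpro 16plex LC-MS/MS with equalised channel sums.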

[2] = compound: CON(C)C(=O)N1N=C(c2cc(F)ccc2F)S[C@@]1(CCCN)c1ccccc1 [filanesib]
Summary of the method: as §1

[3] = compound: CO[C@H]1C[C@@H]2CC[C@@H](C)[C@@](O)(O2)C(=O)C(=O)N2CCCC[C@H]2C(=O)O[C@H]([C@H](C)C[C@@H]2CC[C@H](n3cnnn3)[C@H](OC)C2)CC(=O)[C@H](C)/C=C(\C)[C@@H](O)[C@@H](OC)C(=O)[C@H](C)C[C@H](C)/C=C/C=C/C=C/1C [zotarolimus]
Summary of the method: as §1

[4] = compound: COc1cc(C(=O)O)ccc1NC(=O)[C@@H]1N[C@@H](CC(C)(C)C)[C@](C#N)(c2ccc(Cl)cc2F)[C@H]1c1cccc(Cl)c1F [idasanutlin]
Summary of the method: as §1

[5] = compound: COc1cc(Nc2ncc3c(n2)-c2ccc(Cl)cc2C(c2c(F)cccc2OC)=NC3)ccc1C(=O)O [alisertib]
Summary of the method: as §1

[6] = compound: COc1cc2nc(-c3cc(F)ccc3O)nc(N[C@@H]3CNC[C@H]3C(C)(C)O)c2cc1OC
Summary of the method: as §1

[7] = compound: COc1cc2ncnc(Nc3ccc(F)c(Cl)c3)c2cc1OCCCN1CCOCC1 [gefitinib]
Summary of the method: as §1

[8] = compound: COc1cccc2cc(-c3nc([C@H]4CC[C@H](C(=O)O)CC4)n4ncnc(N)c34)[nH]c12
Summary of the method: as §1

[9] = compound: CS(=O)(=O)CCNCc1ccc(-c2ccc3ncnc(Nc4ccc(OCc5cccc(F)c5)c(Cl)c4)c3c2)o1 [lapatinib]
Summary of the method: as §1

[10] = compound: CS(=O)(=O)N1CCN(Cc2cc3nc(-c4cccc5[nH]ncc45)nc(N4CCOCC4)c3s2)CC1 [pictilisib]
Summary of the method: as §1

[11] = compound: CS(=O)(=O)c1ccc(-c2cnc(N)c(C(=O)Nc3ccccc3)n2)cc1
Summary of the method: as §1

[12] = compound: C[C@@H](Oc1cc(-c2cnn(C3CCNCC3)c2)cnc1N)c1c(Cl)ccc(F)c1Cl [crizotinib]
Summary of the method: as §1

[13] = compound: C[C@@H]1COCCN1C2=NC(=NC(=C2)C3(CC3)S(=O)(=O)C)C4=C5C=CNC5=CC=C4
Summary of the method: as §1

[14] = compound: C[C@H](C1=CC=C(C=C1)C(=O)NC2=C3C=CNC3=NC=C2)N
Summary of the method: as §1

[15] = compound: C[C@H](Nc1ncnc2nc[nH]c12)c1cc2cccc(Cl)c2c(=O)n1-c1ccccc1 [duvelisib]
Summary of the method: as §1

[16] = compound: Cc1cc(Nc2cc(CN3CCOCC3)c3nc(C)c(Cc4ccc(Cl)cc4F)n3n2)n[nH]1 [gandotinib]
Summary of the method: as §1

[17] = compound: Cc1cc(Nc2cc(N3CCN(C)CC3)nc(Sc3ccc(NC(=O)C4CC4)cc3)n2)n[nH]1 [tozasertib]
Summary of the method: as §1

[18] = compound: Cc1cc(SCc2sc(-c3ccc(C(F)(F)F)cc3)nc2C)ccc1OCC(=O)O
Summary of the method: as §1

[19] = compound: Cc1ccc(-n2nc(C(C)(C)C)cc2NC(=O)Nc2ccc(OCCN3CCOCC3)c3ccccc23)cc1 [doramapimod]
Summary of the method: as §1

[20] = compound: Cc1ccc(C(=O)N(CCCN)[C@@H](c2nc3cc(Cl)ccc3c(=O)n2Cc2ccccc2)C(C)C)cc1 [ispinesib]
Summary of the method: as §1

Chain of UniProt Q7L1V2 (Q7L1V2 whole entry, looked up): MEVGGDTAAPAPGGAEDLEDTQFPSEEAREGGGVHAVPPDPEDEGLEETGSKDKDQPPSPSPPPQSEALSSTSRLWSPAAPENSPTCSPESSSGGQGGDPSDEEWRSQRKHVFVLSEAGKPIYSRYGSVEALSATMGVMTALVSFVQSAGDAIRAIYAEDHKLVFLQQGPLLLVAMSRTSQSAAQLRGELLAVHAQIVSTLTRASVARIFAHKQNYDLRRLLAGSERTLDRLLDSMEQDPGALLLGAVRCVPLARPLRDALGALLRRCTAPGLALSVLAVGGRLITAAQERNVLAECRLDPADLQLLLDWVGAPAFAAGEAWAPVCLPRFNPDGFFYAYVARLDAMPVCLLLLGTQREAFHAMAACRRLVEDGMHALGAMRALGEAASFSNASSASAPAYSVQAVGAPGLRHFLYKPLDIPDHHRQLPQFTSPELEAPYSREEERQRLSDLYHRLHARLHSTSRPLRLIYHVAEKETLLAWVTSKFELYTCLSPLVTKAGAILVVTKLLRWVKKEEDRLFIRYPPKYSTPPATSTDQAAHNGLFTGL
Chain of UniProt Q99747 (Q99747 whole entry, looked up): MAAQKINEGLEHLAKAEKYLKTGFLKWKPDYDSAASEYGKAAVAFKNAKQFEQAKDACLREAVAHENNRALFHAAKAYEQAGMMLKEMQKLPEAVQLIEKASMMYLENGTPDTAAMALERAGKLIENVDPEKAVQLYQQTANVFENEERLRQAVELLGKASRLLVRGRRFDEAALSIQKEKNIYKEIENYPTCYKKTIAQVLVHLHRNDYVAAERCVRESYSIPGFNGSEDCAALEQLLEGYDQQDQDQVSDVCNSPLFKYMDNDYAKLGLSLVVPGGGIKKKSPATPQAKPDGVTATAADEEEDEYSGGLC
Chain of UniProt P30419 (P30419 whole entry, looked up): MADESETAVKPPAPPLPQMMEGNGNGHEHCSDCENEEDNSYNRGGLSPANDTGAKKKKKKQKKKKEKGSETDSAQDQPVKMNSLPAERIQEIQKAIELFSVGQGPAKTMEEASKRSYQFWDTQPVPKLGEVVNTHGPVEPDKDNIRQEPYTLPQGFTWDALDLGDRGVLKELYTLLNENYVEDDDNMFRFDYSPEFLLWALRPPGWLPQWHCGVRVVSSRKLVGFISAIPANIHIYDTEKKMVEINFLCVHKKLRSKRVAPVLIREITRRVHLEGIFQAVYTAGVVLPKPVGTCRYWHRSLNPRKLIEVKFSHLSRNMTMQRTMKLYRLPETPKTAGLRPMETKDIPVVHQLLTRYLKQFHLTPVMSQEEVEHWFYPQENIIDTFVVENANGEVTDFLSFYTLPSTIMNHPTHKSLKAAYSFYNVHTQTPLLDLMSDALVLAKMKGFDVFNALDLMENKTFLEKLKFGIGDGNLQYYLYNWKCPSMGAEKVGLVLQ
Chain of UniProt Q15102 (Q15102 whole entry, looked up): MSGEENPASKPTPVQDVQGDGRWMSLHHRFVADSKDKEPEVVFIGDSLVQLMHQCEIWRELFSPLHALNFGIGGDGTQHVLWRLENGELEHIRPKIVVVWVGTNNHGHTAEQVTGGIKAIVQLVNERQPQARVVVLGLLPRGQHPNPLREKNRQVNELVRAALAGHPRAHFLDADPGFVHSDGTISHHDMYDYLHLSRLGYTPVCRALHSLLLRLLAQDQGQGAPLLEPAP
Chain of UniProt Q8WX92 (Q8WX92 whole entry, looked up): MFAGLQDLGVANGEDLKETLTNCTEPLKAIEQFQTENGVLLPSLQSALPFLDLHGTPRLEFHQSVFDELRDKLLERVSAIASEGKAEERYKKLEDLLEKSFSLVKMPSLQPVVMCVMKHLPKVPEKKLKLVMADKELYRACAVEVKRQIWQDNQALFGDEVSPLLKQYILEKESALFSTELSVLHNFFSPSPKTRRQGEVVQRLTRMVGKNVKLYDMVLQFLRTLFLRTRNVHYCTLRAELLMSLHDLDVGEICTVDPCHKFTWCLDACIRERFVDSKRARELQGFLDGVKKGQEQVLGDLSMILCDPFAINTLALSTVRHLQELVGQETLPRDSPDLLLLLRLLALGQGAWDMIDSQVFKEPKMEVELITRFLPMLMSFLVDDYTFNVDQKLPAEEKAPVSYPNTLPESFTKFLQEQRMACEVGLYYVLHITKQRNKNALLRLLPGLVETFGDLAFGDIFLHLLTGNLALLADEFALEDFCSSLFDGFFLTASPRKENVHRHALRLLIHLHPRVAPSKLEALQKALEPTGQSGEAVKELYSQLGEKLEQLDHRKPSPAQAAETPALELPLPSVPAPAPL
Chain of UniProt P49914 (P49914 whole entry, looked up): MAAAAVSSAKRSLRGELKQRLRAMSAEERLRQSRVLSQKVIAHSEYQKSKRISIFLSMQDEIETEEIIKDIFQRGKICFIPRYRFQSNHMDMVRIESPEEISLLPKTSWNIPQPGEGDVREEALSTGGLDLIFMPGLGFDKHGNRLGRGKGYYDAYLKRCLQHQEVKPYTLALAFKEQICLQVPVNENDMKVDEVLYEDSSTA
Chain of UniProt Q9BZQ8 (Q9BZQ8 whole entry, looked up): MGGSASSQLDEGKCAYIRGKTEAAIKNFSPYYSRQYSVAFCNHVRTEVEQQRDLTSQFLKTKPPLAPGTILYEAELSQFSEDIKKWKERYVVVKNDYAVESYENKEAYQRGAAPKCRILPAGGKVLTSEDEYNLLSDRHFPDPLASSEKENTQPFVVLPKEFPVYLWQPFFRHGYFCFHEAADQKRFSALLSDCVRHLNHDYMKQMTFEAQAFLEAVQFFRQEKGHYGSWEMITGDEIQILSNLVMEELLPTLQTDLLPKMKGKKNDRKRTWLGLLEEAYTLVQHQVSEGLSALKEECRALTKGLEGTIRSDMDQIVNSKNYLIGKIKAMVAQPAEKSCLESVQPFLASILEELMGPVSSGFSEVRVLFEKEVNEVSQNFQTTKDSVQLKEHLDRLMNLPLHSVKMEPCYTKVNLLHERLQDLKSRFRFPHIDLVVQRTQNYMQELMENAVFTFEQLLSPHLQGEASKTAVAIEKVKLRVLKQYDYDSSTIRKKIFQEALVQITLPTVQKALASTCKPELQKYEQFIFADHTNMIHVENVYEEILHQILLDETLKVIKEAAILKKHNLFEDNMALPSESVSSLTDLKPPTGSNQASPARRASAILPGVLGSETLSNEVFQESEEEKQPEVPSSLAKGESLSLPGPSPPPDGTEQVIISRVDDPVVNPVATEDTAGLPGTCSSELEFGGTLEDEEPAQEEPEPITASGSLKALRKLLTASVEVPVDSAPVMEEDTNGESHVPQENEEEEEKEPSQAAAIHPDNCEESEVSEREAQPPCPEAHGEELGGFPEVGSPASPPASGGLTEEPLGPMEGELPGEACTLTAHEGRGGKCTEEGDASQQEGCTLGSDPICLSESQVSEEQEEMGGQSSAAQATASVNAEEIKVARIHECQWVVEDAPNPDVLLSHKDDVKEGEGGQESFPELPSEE
Chain of UniProt Q16795 (Q16795 whole entry, looked up): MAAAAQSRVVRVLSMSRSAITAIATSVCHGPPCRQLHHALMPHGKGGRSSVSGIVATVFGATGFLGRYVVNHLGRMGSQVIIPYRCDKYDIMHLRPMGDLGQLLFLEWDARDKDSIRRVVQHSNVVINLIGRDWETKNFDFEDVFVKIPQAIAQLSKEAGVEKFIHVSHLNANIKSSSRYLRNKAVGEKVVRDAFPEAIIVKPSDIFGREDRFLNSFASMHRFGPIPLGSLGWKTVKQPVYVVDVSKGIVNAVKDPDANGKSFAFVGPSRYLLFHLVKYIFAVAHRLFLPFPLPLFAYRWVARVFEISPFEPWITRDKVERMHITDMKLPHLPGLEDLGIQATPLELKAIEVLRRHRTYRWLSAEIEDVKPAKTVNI
Chain of UniProt Q9BUB5 (Q9BUB5 whole entry, looked up): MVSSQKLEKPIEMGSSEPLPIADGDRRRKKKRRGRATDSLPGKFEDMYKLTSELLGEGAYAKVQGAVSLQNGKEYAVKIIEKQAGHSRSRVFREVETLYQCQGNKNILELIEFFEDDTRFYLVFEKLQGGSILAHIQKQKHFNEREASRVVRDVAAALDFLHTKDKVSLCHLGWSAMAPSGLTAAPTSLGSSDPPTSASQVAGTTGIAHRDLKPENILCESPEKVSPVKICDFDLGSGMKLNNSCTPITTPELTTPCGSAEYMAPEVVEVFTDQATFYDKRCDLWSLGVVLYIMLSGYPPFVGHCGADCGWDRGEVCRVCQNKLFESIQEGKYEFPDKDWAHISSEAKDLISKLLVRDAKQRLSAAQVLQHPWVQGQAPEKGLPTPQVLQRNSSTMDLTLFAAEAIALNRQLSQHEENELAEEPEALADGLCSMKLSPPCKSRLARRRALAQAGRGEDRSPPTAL
Chain of UniProt Q8N6M0 (Q8N6M0 whole entry, looked up): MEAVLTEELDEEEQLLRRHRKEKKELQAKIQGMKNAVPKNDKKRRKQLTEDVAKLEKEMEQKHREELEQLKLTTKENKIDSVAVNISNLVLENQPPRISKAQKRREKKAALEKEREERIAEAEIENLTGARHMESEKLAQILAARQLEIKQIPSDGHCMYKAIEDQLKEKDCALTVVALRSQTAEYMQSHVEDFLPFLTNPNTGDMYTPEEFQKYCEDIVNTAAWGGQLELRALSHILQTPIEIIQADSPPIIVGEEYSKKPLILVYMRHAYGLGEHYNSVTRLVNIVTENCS
Chain of UniProt Q9UH92 (Q9UH92 whole entry, looked up): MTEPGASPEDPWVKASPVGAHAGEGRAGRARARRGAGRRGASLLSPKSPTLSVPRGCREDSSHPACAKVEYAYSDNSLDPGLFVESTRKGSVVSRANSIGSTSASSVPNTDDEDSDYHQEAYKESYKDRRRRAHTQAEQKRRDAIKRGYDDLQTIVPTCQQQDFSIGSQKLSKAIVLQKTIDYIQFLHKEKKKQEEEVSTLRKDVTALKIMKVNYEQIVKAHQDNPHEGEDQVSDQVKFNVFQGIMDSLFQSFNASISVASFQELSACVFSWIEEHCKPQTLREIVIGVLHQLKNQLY

| Target | log2 fold change [1] | log2 fold change [2] | log2 fold change [3] | log2 fold change [4] | log2 fold change [5] | log2 fold change [6] | log2 fold change [7] | log2 fold change [8] | log2 fold change [9] | log2 fold change [10] | log2 fold change [11] | log2 fold change [12] | log2 fold change [13] | log2 fold change [14] | log2 fold change [15] | log2 fold change [16] | log2 fold change [17] | log2 fold change [18] | log2 fold change [19] | log2 fold change [20] |
| --- | --- | --- | --- | --- | --- | --- | --- | --- | --- | --- | --- | --- | --- | --- | --- | --- | --- | --- | --- | --- |
| NIBAN1 (UniProt Q9BZQ8) | 0.055 | 0.028 | 0.028 | -0.007 | -0.052 | -0.043 | -0.032 | -0.062 | -0.015 | 0 | 0.02 | -0.296 | 0.014 | 0.097 | 0.017 | -0.143 | -0.003 | 0.116 | 0.001 | -0.148 |
| NNT (UniProt Q13423) | -0.008 | -0.08 | 0.015 | -0.076 | -0.041 | 0.037 | 0.016 | 0.031 | -0.031 | -0.01 | 0.031 | 0.032 | 0.047 | -0.06 | 0.025 | -0.246 (active) | 0.015 | -0.006 | -0.023 | 0.02 |
| MON1B (UniProt Q7L1V2) | -0.012 | 0.029 | -0.008 | -0.056 | -0.136 | 0.065 | -0.012 | 0.037 | 0.055 | 0.029 | 0.006 | -0.342 (active) | 0.069 | -0.001 | -0.02 | -0.106 | -0.018 | 0.005 | 0.022 | -0.102 |
| MKNK1 (UniProt Q9BUB5) | 0.021 | -0.108 | -0.022 | -0.075 | 0.008 | -0.021 | 0.525 (active) | -0.073 | 0.015 | -0.058 | 0.038 | -0.082 | -0.039 | 0.31 (active) | 0.031 | 0.038 | 0.085 | 0.057 | 0.054 | -0.03 |
| PAFAH1B3 (UniProt Q15102) | -0.01 | -0.024 | 0.037 | -0.033 | -0.044 | 0.03 | 0.043 | 0.057 | -0.054 | 0.079 | 0.059 | 0.041 | 0.165 | -0.039 | 0.123 | -0.062 | -0.035 | 0.031 | -0.009 | 0.014 |
| OTUD6B (UniProt Q8N6M0) | 0.016 | -0.025 | 0.1 | -0.012 | 0.005 | 0.005 | -0.017 | -0.013 | -0.028 | 0.017 | 0.013 | -0.146 | 0.024 | 0 | -0.02 | -0.086 | 0.055 | 0.122 | 0.009 | -0.165 |
| NMT1 (UniProt P30419) | -0.023 | -0.005 | 0.042 | -0.015 | -0.056 | -0.009 | -0.044 | 0.018 | 0.03 | 0.029 | 0.085 | -0.17 | -0.058 | -0.032 | -0.003 | 0.066 | -0.012 | -0.003 | 0 | -0.164 |
| MTHFS (UniProt P49914) | 0.032 | -0.023 | -0.02 | -0.006 | -0.065 | 0.041 | 0.053 | 0.052 | 0.028 | 0.016 | 0.103 | -0.026 | 0.117 | -0.098 | -0.023 | -0.021 | 0 | 0.037 | 0.013 | 0.046 |
| MRPS12 (UniProt O15235) | 0.018 | 0.074 | 0.039 | -0.162 | -0.03 | -0.088 | -0.078 | -0.062 | 0.082 | -0.177 | 0.046 | -0.075 | 0.015 | 0.311 | -0.058 | 0.063 | 0.011 | 0.022 | 0.003 | -0.65 (active) |
| NFE2 (UniProt Q16621) | 0.135 | 0 | 0.146 | 0.023 | -0.056 | -0.032 | -0.008 | 0.014 | 0.007 | 0.05 | -0.006 | -0.052 | -0.001 | -0.031 | 0.008 | -0.091 | 0.077 | -0.015 | 0.049 | 0.033 |
| MLX (UniProt Q9UH92) | -0.054 | 0.027 | -0.009 | -0.071 | -0.014 | 0.025 | 0.022 | 0.057 | -0.099 | 0.05 | -0.038 | -0.188 | 0.092 | -0.001 | -0.131 | -0.239 | -0.043 | 0.115 | 0.03 | -0.186 |
| NDUFA9 (UniProt Q16795) | -0.002 | -0.116 | 0.008 | -0.229 (active) | -0.04 | -0.008 | -0.055 | 0.014 | -0.052 | -0.024 | 0.007 | -0.139 | 0.079 | 0.022 | 0.006 | -0.115 | -0.038 | 0.052 | -0.031 | -0.122 |
| MRPS35 (UniProt P82673) | 0.018 | 0.024 | 0.051 | -0.168 | -0.04 | 0.026 | -0.054 | -0.13 | 0.022 | -0.021 | 0.004 | -0.043 | 0.016 | 0.166 | 0.016 | -0.039 | 0.032 | 0.101 | 0.005 | -0.277 (active) |
| NELFB isoform 2 (UniProt Q8WX92) | 0.01 | 0.046 | 0.019 | -0.026 | -0.007 | 0.085 | -0.006 | -0.02 | -0.029 | 0.141 | 0.059 | 0.019 | 0.087 | -0.08 | 0.088 | -0.093 | 0.033 | 0.086 | -0.087 | 0.042 |
| NAPG (UniProt Q99747) | 0.046 | -0.046 | 0.052 | -0.001 | -0.005 | -0.066 | 0.025 | -0.089 | 0.029 | -0.008 | 0.045 | -0.029 | 0.045 | -0.098 | 0.054 | -0.046 | 0.126 | 0.143 | -0.05 | 0.025 |
| NCAPG (UniProt Q9BPX3) | 0.079 | -0.018 | 0.054 | -0.064 | 0.03 | 0.038 | 0.022 | -0.116 | 0 | 0.071 | 0.029 | -0.031 | 0.034 | 0.034 | 0.073 | -0.144 | 0.115 | 0.071 | -0.077 | -0.01 |
